The record followed here is PubChem BioAssay (EPA / NIEHS).

Inconclusive results are not listed. Calls of active or inactive are those of the source. Rule for the calls: active = hit-call score of the fitted dose curve at least 0.9, where 1 is the maximum; inconclusive = response in the unintended direction; inactive = score below 0.9.

Read-out in the assay: alkyl and aryl transferase (GSTA2), GSTA2 (gene 2939)
As to the kind of experiment: CLD_GSTA2_6hr: CellzDirect (CLD) Gene Expression Assay for alkyl and aryl transferase (GSTA2) at 6 hours (AID 2283666). As for the experimental part:
CLD_6hr is a cell-based, multiplexed-readout assay that uses hepatocyte, a human liver primary cell, with measurements taken at 6 hours after chemical dosing in a 96-well plate.CLD_GSTA2_6hr is one of 16 assay component(s) measured or calculated from the CLD_6hr assay. It is designed to make measurements of mRNA induction, a form of inducible reporter, as detected with chemiluminescence signals by Quantitative Nuclease Protection Assay (qNPA) technology.Data from the assay component CLD_GSTA2_6hr was analyzed at the endpoint, CLD_GSTA2_6hr, in the positive analysis fitting direction relative to DMSO as the negative control and baseline of activity. Using a type of inducible reporter, gain-of-signal activity can be used to understand changes in the reporter gene as they relate to the gene GSTA2. Furthermore, this assay endpoint can be referred to as a primary readout. To generalize the intended target to other relatable targets, this assay endpoint is annotated to the transferase intended target family, where subfamily is alkyl and aryl transferase.
Human hepatocyte cultures were treated daily for two consecutive days with fresh dosing solutions containing appropriate concentrations of the 320 ToxCast chemicals (chemical identities were blinded to CellzDirect and other ToxCast collaborators), vehicle control (0.2% DMSO), and positive control inducers as summarized in Table 1. Due to the large number of treatment groups and chemicals examined, the ToxCast chemicals were divided into two groups (spanning two independent cultures of hepatocytes from separate donor preparations (Hu778: ToxCast plates 1 and 2; Hu776: ToxCast plates 3 and 4). Each preparation of human hepatocyte cultures was treated with respective vehicle control, medium only control, set of six positive controls/reference chemicals for the five hepatic receptor pathways, and a subset of eight of the ToxCast chemicals (indoxacarb, pyrithiobac-sodium, norflurazon, cyhalofop-butyl, methomyl, thiram, acetochlor, and propiconazole). These replicate data, coupled with internal replicates designed within the blinded ToxCast chemical library, provided additional data to evaluate interindividual differences between hepatocyte preparations and their potential impact on chemical profiles.Cell morphology and integrity were evaluated using phase-contrast microscopy as an indicator of hepatocyte cell health (Tyson & Green, 1987). Cultures for each treatment group (i.e., media, vehicle [0.2% DMSO], positive control inducers [multiple concentrations], and the ToxCast chemicals [multiple concentrations]) were observed and cell morphology was assessed relative to vehicle control cultures at each harvest time point (0, 6, 24, or 48 h). […] Images were evaluated at the conclusion of the study to assess changes in cell integrity and account for the effects of chemical exposure on uncharacteristic changes in concentration-dependent gene expression profiles. The results from these determinations of apparent cytotoxicity were annotated (yes/no) alongside the corresponding qNPA data for reference.At the conclusion of each treatment period, hepatocyte cultures (96-well) were washed with 1 volume of HBSS, lysed by addition of 25 ul ArrayPlate lysis buffer (HTG, Tucson, AZ), and 70 ul/well of Denaturation Oil, denatured by incubation at 95C for 10 min, and frozen at approximately -70C until analysis by nuclease protection assay (qNPA) (Roberts et al., 2007). For qNPA analysis, cell lysates were thawed at 50C for approximately 30 min, qNPA probes were added, and samples were incubated at 95C for 10 min to begin the detection process by denaturing the target RNA, dissociating the duplexes and secondary structure hybridization. At the conclusion of the hybridization period, S1 nuclease reagent was added to each sample to digest all nonprotected nucleotides at 50C for 60-90 min. […]
`CCc1cccc(CC)c1N(COC)C(=O)CCl`: the call was inactive.

Take `Cc1nn(-c2cc(NS(C)(=O)=O)c(Cl)cc2Cl)c(=O)n1C(F)F`: the compound was called inactive.

Turning to `CCCOCC(=Nc1ccc(Cl)cc1C(F)(F)F)n1ccnc1`, the outcome was inactive.

In the case of `COc1cc(OC)nc(Sc2cccc(Cl)c2C(=O)O)n1`, the outcome was inactive.

With `C#CCC1=C(C)C(OC(=O)C2C(C=C(C)C)C2(C)C)CC1=O` (stereo not given), the outcome was inactive.

`CSc1nc(NC(C)C)nc(NC(C)C)n1`: the result was inactive.

In the case of `CCC(=O)Nc1ccc(Cl)c(Cl)c1`, the call was inactive.

Take `CCCCOC(=O)c1ccccc1C(=O)O`: the compound was classed as inactive.

Consider `CCOP(=S)(OCC)Oc1ccc([N+](=O)[O-])cc1`, for which the outcome was inactive.

With `CN(C)[C@@H]1C(=O)C(C(N)=O)=C(O)[C@@]2(O)C(=O)C3=C(O)c4c(O)cccc4[C@@](C)(O)[C@H]3[C@H](O)[C@@H]12`, the result was inactive.

As for `COP(=O)(OC)SCn1c(=O)oc2cc(Cl)cnc21`, the outcome was inactive.

On to `CSC1=N[C@@](C)(c2ccccc2)C(=O)N1Nc1ccccc1`, for which the compound was called inactive.

Turning to `CCOP(=S)(OCC)Oc1cc(C)nc(C(C)C)n1`, the compound was classed as inactive.

On to `CC1=NNC(=O)N(/N=C/c2cccnc2)C1`, for which the result was inactive.

`CCOP(=S)(OCC)Oc1ccc2c(C)c(Cl)c(=O)oc2c1`: the compound was called inactive.

For the compound `CC(COc1ccc(Oc2ccccc2)cc1)Oc1ccccn1` (stereo not given), the call was inactive.

Turning to `CCOP(=O)(NC(C)C)Oc1ccc(SC)c(C)c1` (stereo not given), the compound was called inactive.

As to `CC[C@H](C)[C@H]1O[C@]2(C=C[C@@H]1C)C[C@@H]1C[C@@H](C/C=C(\C)[C@@H](O[C@H]3C[C@H](OC)[C@@H](O[C@H]4C[C@H](OC)[C@@H](NC)[C@H](C)O4)[C@H](C)O3)[C@@H](C)/C=C/C=C3\CO[C@@H]4[C@H](O)C(C)=C[C@@H](C(=O)O1)[C@]34O)O2`, the call was inactive.

On to `CC(C)=CC1C(C(=O)OCN2C(=O)C3=C(CCCC3)C2=O)C1(C)C` (stereo not given), for which the result was inactive.

For the compound `C[N+]1(C)CCCCC1`, the compound was called inactive.

Take `N#CSCSC#N`: the compound was classed as inactive.

For `CN1COCN(Cc2cnc(Cl)s2)C1=N[N+](=O)[O-]`, the compound was classed as inactive.

On to `CC1(C(=O)Nc2ccc(O)c(Cl)c2Cl)CCCCC1`, for which the result was inactive.

For the compound `CC(Oc1cccc(Cl)c1)C(=O)O` (stereo not given), the outcome was inactive.

In the case of `CNC(=O)ON=C(C)SC`, the call was inactive.

As for `CCc1cnc(C2=NC(C)(C(C)C)C(=O)N2)c(C(=O)O)c1` (stereo not given), the outcome was inactive.

As to `CCOC(=O)COc1cc(-c2nn(C)c(OC(F)F)c2Cl)c(F)cc1Cl`, the result was inactive.

Turning to `CC(C)N(C(=O)SCC(Cl)=C(Cl)Cl)C(C)C`, the result was inactive.

Turning to `COc1ccc(C(=CC(=O)N2CCOCC2)c2ccc(Cl)cc2)cc1OC`, the result was inactive.

In the case of `COP(=O)(OC)OC(Br)C(Cl)(Cl)Br` (stereo not given), the result was inactive.

In the case of `S=C1NCCN1`, the result was inactive.

Turning to `CNC(=O)Oc1cccc2c1OC(C)(C)O2`, the compound was called inactive.

In the case of `COc1cccc(C(=O)NN(C(=O)c2cc(C)cc(C)c2)C(C)(C)C)c1C`, the call was inactive.

On to `CCc1cccc(C)c1N(C(=O)CCl)C(C)COC` (stereo not given), for which the call was inactive.

As for `O=c1ccc(=O)[nH][nH]1`, the outcome was inactive.

Take `CCCOc1nn(C(=O)NS(=O)(=O)c2ccccc2C(=O)OC)c(=O)n1C`: the compound was classed as inactive.

As to `CNC(=O)ON=C(SC)C(=O)N(C)C`, the compound was classed as inactive.

Take `CCCCN(CC)c1c([N+](=O)[O-])cc(C(F)(F)F)cc1[N+](=O)[O-]`: the call was inactive.

With `CC(C)[C@H](C(=O)O[C@H](C#N)c1cccc(Oc2ccccc2)c1)c1ccc(Cl)cc1`, the outcome was inactive.

Consider `CCC(=NOC/C=C/Cl)C1=C(O)CC(C2CCOCC2)CC1=O` (stereo not given), for which the compound was called inactive.
